This passage reports outcome and AC50 results from PubChem BioAssay (EPA / NIEHS).

Several values for one entry are separate records, joined by “and”; a condition that tells them apart may be missing. Identical values can stand only once. More than one record can exist for a structure, and the calls need not agree. Activity calls are given as the source filed them. The calls were made as follows: active = hit-call score of the fitted dose curve at least 0.9, where 1 is the maximum; inactive = score below 0.9.

Read-out in assay [1]: urokinase Plasminogen Activator (uPA), PLAU (gene 5328)
As to the kind of experiment: BSK_BF4T_uPA: BioMAP Diversity Plus: BF4T Assay for urokinase Plasminogen Activator (uPA) Biomarker Activity (AID 2284275). The note with it: primary human bronchial epithelial cells with fibroblasts. The essentials: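 Co-culture of human bronchial epithelial cells and dermal fibroblasts; uPA quantified by ELISA 24 hours after dosing, fitted relative to DMSO. Parallel SRB total-protein staining assessed overt cytotoxicity.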

Read-out in assay [2]: Matrix Metallopeptidase 9 (MMP9), MMP9 (gene 4318)
As to the kind of experiment: BSK_BF4T_MMP9: BioMAP Diversity Plus: BF4T Assay for Matrix Metallopeptidase 9 (MMP9) Biomarker Activity (AID 2284276). The note with it: primary human bronchial epithelial cells with fibroblasts. The essentials: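 Co-culture of human bronchial epithelial cells and dermal fibroblasts dosed for 24 h; MMP-9 quantified by ELISA and fitted upward versus DMSO. Cytotoxicity monitored in parallel cultures by SRB total-protein staining at the biomarker time point.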

Read-out in assay [3]: Interleukin-8 (IL8), CXCL8 (gene 3576)
Briefly: BSK_IMphg_IL8: BioMAP Diversity Plus: IMphg Assay for Interleukin-8 (IL8) Biomarker Activity (AID 2284277). The note with it: primary human endothelial cells with macrophages. The essentials: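 Co-culture of human venular endothelial cells and macrophages exposed to chemicals for 24 h; IL-8 quantified by ELISA and compared against the DMSO baseline, with SRB total-protein staining in parallel cultures for cytotoxicity.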

Read-out in assay [4]: Intercellular Adhesion Molecule 1 (ICAM1), ICAM1 (gene 3383)
Briefly: BSK_BE3C_ICAM1: BioMAP Diversity Plus: BE3C Assay for Intercellular Adhesion Molecule 1 (ICAM1) Biomarker Activity (AID 2284278).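 Also: cell-surface ICAM-1 protein level quantified by ELISA.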 The note with it: primary human bronchial epithelial cells. The essentials:
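Primary human bronchial epithelial cells were exposed to compound for 24 h, after which cell-surface ICAM-1 was quantified by ELISA. Activity was fitted in the gain-of-signal direction against DMSO as negative control and baseline.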

Read-out in assay [5]: Interferon-inducible T-cell alpha chemoattractant (ITAC), CXCL11 (gene 6373)
Briefly: BSK_BE3C_ITAC: BioMAP Diversity Plus: BE3C Assay for Interferon-inducible T-cell alpha chemoattractant (ITAC) Biomarker Activity (AID 2284279). The note with it: primary human bronchial epithelial cells. The essentials:
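ELISA for I-TAC in primary human bronchial epithelial cultures 24 h post-treatment, fitted relative to DMSO baseline in positive direction. Cytotoxicity checked in parallel cultures by sulforhodamine B protein staining.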

Read-out in assay [6]: Interleukin-8 (IL8), CXCL8 (gene 3576)
Briefly: BSK_BE3C_IL8: BioMAP Diversity Plus: BE3C Assay for Interleukin-8 (IL8) Biomarker Activity (AID 2284280). The note with it: primary human bronchial epithelial cells. The essentials:
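ELISA read-out of IL-8 in human lung bronchial epithelial primary cell cultures, 24 h post-dosing; endpoint analysed as signal increase relative to DMSO baseline.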

Read-out in assay [7]: Epidermal growth factor receptor (EGFR), EGFR (gene 1956)
As to the kind of experiment: BSK_BE3C_EGFR: BioMAP Diversity Plus: BE3C Assay for Epidermal growth factor receptor (EGFR) Biomarker Activity (AID 2284281). The note with it: primary human bronchial epithelial cells. The essentials:
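Primary human lung bronchial epithelial cells; compound, 24 h; EGFR measured by ELISA; positive-direction fit vs DMSO baseline.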

Read-out in assay [8]: KRT18 (gene 3875)
Briefly: BSK_BE3C_Keratin818: BioMAP Diversity Plus: BE3C Assay for Keratin 818 Biomarker Activity (AID 2284282). The note with it: primary human bronchial epithelial cells. The essentials:
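Human primary bronchial epithelial cells in the BE3C system were exposed to test chemical for 24 h, then Keratin 8/18 was quantified by ELISA. Activity was fitted in the positive direction against DMSO as negative control and baseline.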

Read-out in assay [9]: Matrix Metallopeptidase 9 (MMP9), MMP9 (gene 4318)
Briefly: BSK_BE3C_MMP9: BioMAP Diversity Plus: BE3C Assay for Matrix Metallopeptidase 9 (MMP9) Biomarker Activity (AID 2284283). The note with it: primary human bronchial epithelial cells. The essentials: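 Endpoint is the ELISA MMP-9 signal in human primary bronchial epithelial cultures taken 24 h after chemical dosing. DMSO serves as negative control and baseline, with gain-of-signal fitting.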

Read-out in assay [10]: Plasminogen activator inhibitor-1 (PAI1), SERPINE1 (gene 5054)
Briefly: BSK_CASM3C_PAI1: BioMAP Diversity Plus: CASM3C Assay for Plasminogen activator inhibitor-1 (PAI1) Biomarker Activity (AID 2284284).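 Also: PAI-1 protein level measured by ELISA 24 h after dosing.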 The note with it: primary human coronary artery smooth muscle cells.

Consider `FC(F)(F)C(F)(C(F)(F)F)C(F)(F)C(F)(F)CC1CO1` (stereo unspecified), for which the outcome in assay [1], in [2], in [3], in [4], in assay [5] and in assay [6] was inactive. Further, the result in [7], in [8], in assay [9] and in assay [10] was inactive.

As for `O=C(O)C(F)(F)OC(F)(F)C(F)(F)OC(F)(F)C(=O)O`, the result in assay [1], in assay [2], in [3], in assay [4], in assay [5] and in [6] was inactive. Also, the outcome in [7], in assay [8], in assay [9] and in assay [10] was inactive.

As to `C=CC(=O)OCC(F)(F)C(F)F`, the outcome in assay [1], in [2], in assay [3], in assay [4], in [5] and in assay [6] was inactive. Also, the result in assay [7], in assay [8], in assay [9] and in assay [10] was inactive.

As for `O=C(O)C(F)(F)C(F)(F)C(=O)O`, the result in assay [1], in [2], in [3], in assay [4], in assay [5] and in [6] was inactive. In addition, the result in assay [7], in assay [8], in assay [9] and in assay [10] was inactive.

Turning to `O=C(O)C=CC(F)(C(F)(F)F)C(F)(F)F`, the outcome in assay [1], in assay [2], in assay [3], in assay [4], in assay [5] and in [6] was inactive. Further, the result in [7], in assay [8], in [9] and in assay [10] was inactive.

As a reminder, the AC50 is the concentration giving half of the maximal activity seen. In the case of `COC(=O)C(F)(F)C(F)(F)OC(F)(C(F)(F)F)C(F)(F)OC(F)=C(F)F` (stereo unspecified), the outcome in assay [1], in assay [2], in assay [4], in assay [6], in assay [7] and in [8] was inactive. The result in [9] and in [10] was inactive. Also, the AC50 in assay [3] was 1.61 µM (active) and 1.92 µM (active); in [5], 3.93 µM (active) and 4.84 µM (active).

Regarding `COP(=O)(CCC(=O)NCO)OC`, the result in assay [4], in assay [5], in assay [6], in [7], in [8] and in assay [9] was inactive. The outcome in assay [10] was inactive.

`CC(O)C(F)(F)C(F)(F)F` (stereo unspecified): the outcome in [1], in assay [2], in assay [3], in assay [4], in assay [5] and in assay [6] was inactive. Further, the outcome in assay [7], in assay [8], in assay [9] and in assay [10] was inactive.

As for `OCC(F)(F)OC(F)(F)C(F)(F)OC(F)(F)C(F)(F)OC(F)(F)F`, the result in [1], in assay [2], in assay [3], in assay [4], in assay [5] and in [6] was inactive. For the same compound, the result in [7], in assay [8], in assay [9] and in assay [10] was inactive.

As for `OCC(F)(F)OC(F)(F)C(F)(F)OC(F)(F)CO`, the outcome in [1], in assay [2], in assay [3], in assay [4], in [5] and in [6] was inactive. The outcome in assay [7], in [8], in assay [9] and in [10] was inactive.

As for `NC(=O)C(F)(F)C(F)(F)F`, the outcome in assay [1], in [2], in [3], in assay [4], in [5] and in assay [6] was inactive. In addition, the outcome in assay [7], in assay [8], in [9] and in assay [10] was inactive.

For the compound `O=S(=O)(F)C(F)(F)C(F)(F)C(F)(F)C(F)(F)C(F)(F)C(F)(F)C(F)(F)C(F)(F)F`, the outcome in [1], in assay [2], in assay [3], in assay [4], in [5] and in assay [6] was inactive. Moreover, the result in [7], in assay [8], in assay [9] and in assay [10] was inactive.

Take `O=C(O)C(F)(F)OC(F)(F)C(F)(F)OC(F)(F)F`: the outcome in [1], in assay [2], in [3], in assay [4], in assay [5] and in [6] was inactive. In addition, the outcome in assay [7], in [8], in assay [9] and in [10] was inactive. The AC50 in [3] is 22 µM (active).

In the case of `OCC(F)(F)OC(F)(F)C(F)(F)OC(F)(F)C(F)(F)OC(F)(F)CO`, the outcome in assay [1], in assay [2], in assay [3], in assay [4], in [5] and in [6] was inactive. Moreover, the result in assay [7], in [8], in assay [9] and in [10] was inactive. Also, the AC50 in assay [5] was 30 µM (active).

For `O=C(O)C(F)(OC(F)(F)C(F)(F)C(F)(F)F)C(F)(F)F` (stereo unspecified), the outcome in assay [1], in [2], in assay [3], in assay [4], in assay [5] and in assay [6] was inactive. For the same compound, the result in assay [7], in assay [8], in assay [9] and in assay [10] was inactive. Further, the AC50 in [3] is 5.95 µM (active); in assay [9], 1.45 µM (active).
